From PubChem BioAssay AID743314 (Broad Institute, 2014)
Potency and affinity values are given separately. Results filed as inconclusive are left out. Activity calls are given as the source filed them.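 The calls were made as follows: active = fitted half-maximal concentration no higher than twice the top tested dose, in every repeat run; inconclusive = repeat runs disagree, poor fit, or flat partial inhibition; inactive = the rest.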

What follows are compounds tested against Endoplasmic reticulum aminopeptidase 1 (Homo sapiens) (UniProt Q9NZ08) (assay: ERAP1 aminopeptidase inhibitors, dose response, biochemical, cherry-pick, set 2, plate reader (AID 743314)). Details: Recombinant ERAP1, Leu-AMC fluorescence, 60 min; series mostly up to 11 µM.
Sequence of Endoplasmic reticulum aminopeptidase 1 (Homo sapiens) (Q9NZ08 whole entry, looked up): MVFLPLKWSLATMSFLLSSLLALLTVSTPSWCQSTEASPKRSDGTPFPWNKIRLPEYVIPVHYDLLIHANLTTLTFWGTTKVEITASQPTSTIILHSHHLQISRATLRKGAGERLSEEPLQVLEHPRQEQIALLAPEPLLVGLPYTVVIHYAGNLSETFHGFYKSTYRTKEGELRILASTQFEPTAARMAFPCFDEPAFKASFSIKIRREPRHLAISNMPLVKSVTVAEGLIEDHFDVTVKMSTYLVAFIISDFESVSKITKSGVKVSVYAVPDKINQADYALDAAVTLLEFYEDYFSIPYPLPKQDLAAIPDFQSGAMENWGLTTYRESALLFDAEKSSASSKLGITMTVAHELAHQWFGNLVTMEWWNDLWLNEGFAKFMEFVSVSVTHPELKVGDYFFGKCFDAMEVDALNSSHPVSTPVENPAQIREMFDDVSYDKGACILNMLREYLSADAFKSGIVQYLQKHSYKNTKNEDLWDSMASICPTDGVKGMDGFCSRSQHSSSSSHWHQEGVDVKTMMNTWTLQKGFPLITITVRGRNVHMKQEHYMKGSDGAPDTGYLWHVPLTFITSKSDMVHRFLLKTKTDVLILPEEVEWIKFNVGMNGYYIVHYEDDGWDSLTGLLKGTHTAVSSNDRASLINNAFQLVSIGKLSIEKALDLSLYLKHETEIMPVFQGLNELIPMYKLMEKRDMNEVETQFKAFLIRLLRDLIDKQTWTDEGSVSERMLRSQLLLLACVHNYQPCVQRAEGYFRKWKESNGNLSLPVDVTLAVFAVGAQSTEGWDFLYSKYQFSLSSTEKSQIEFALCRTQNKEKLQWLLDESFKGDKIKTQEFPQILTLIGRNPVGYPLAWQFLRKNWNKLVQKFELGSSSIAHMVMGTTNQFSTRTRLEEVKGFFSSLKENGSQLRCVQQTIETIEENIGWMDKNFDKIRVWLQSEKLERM

outcome, inactive:
CCC(=O)N1[C@@H](CO)[C@@H](c2ccccc2)C12CN(Cc1cccnc1)C2, C[C@H]1CN([C@@H](C)CO)C(=O)CCCn2cc(nn2)CO[C@@H]1CN(C)Cc1ccccc1, C[C@@H]1CCCCO[C@@H](CN(C)C)[C@H](C)CN([C@H](C)CO)C(=O)c2cc(NS(=O)(=O)c3ccc(Cl)cc3)ccc2O1, O=C(c1ccc(F)cc1)N1CC2(C1)[C@H](c1ccccc1)[C@@H](CO)N2Cc1ccccn1, CCCN1[C@@H]2Cn3c(ccc(-c4cccnc4)c3=O)[C@H]1[C@@H](C(=O)NCCc1cn(C)cn1)[C@@H]2CO, COc1ccc(S(=O)(=O)NC[C@@H]2CC[C@H]3[C@H](CN3Cc3cc(F)ccc3F)O2)cc1, COc1ccccc1CN1CC[C@@H]2[C@H](CO)Nc3ccc(-c4cccc(C(=O)N(C)C)c4)cc3[C@@H]21, CC(=O)N1CCCCN2[C@H](CO)[C@@H](c3ccc(-c4ccccc4)cc3)[C@H]2C1, CN(CC(=O)Nc1cccc(F)c1)C(=O)CCc1nc2ccccc2c(=O)[nH]1, COC(=O)[C@H]1[C@H](CO)[C@H]2Cn3c(ccc(C4=CCCC4)c3=O)[C@H]2N1C(=O)C1CC1, C[C@@H]1CN([C@@H](C)CO)C(=O)c2cc(NC(=O)CCN3CCOCC3)ccc2O[C@H]1CN(C)S(=O)(=O)c1ccccc1, Cc1ccc(OCC(=O)Nc2ccc(S(=O)(=O)N(C)C3CCN(C)CC3)cc2)c(C)c1, CC(=O)N1CC[C@@H]2[C@@H](CO)N(C)c3ccc(-c4ccc(C#N)cc4)cc3[C@@H]21, CCOc1ccccc1N1CCN(C(=O)C2=CC=CN3CCS(=O)(=O)N=C23)CC1, Cc1ccc(S(=O)(=O)N2CCN(C(=O)COC(=O)c3ccc(Cl)c(S(N)(=O)=O)c3)CC2)c(C)c1, O=c1cc(CN2CCOCC2)c2cc(Cl)c(O)cc2o1, C[C@H](CO)N1C[C@H](C)[C@H](CN(C)S(=O)(=O)c2ccccc2)Oc2ccc(NC(=O)CCN3CCOCC3)cc2C1=O, C[C@@H]1CN([C@H](C)CO)C(=O)c2cccc(NS(=O)(=O)c3ccc(Cl)cc3)c2O[C@@H]1CN(C)C(=O)Nc1ccccc1, CN(c1ccccc1)S(=O)(=O)c1cc(C(=O)OCC(=O)N2CCN(C(=O)c3ccco3)CC2)ccc1Cl, C[C@H](CO)N1C[C@H](C)[C@H](CN(C)C)OCCCC[C@H](C)Oc2ccc(NS(=O)(=O)c3ccc(Cl)cc3)cc2C1=O, C[C@@H]1CCCCO[C@H](CN(C)C)[C@H](C)CN([C@@H](C)CO)C(=O)c2cc(NS(=O)(=O)c3ccc(Cl)cc3)ccc2O1, COc1ccc(CN(C)C[C@H]2Oc3ccc(NS(=O)(=O)c4ccc(C)cc4)cc3C(=O)N([C@@H](C)CO)C[C@@H]2C)cc1, CCCNC(=O)N1C[C@@H](C)[C@@H](OC)CN(C)C(=O)c2cc(NS(=O)(=O)CC(F)(F)F)ccc2OC[C@@H]1C, CC(=O)NC(CC(=O)NCCOc1ccccc1F)c1ccccc1 (stereo not drawn), CN(C)C(=O)c1cccc(-c2ccc3c(c2)[C@H]2[C@H](CCN2Cc2nccs2)[C@@H](CO)N3)c1, CCOC(=O)N1CCc2c(sc(NC(=O)c3ccc(S(=O)(=O)N4CCCC4)cc3)c2C#N)C1, CCN(Cc1ccc(OC)c(F)c1)C(=O)C1CCCO1 (stereo not drawn), Cc1c(O)ccc2c(CN3CCN(Cc4ccccc4)CC3)cc(=O)oc12, COc1ccc(S(=O)(=O)N(C)C[C@H]2Oc3ccc(N(C)C)cc3CC(=O)N([C@H](C)CO)C[C@H]2C)cc1, Cc1ccc(Cl)cc1NC(=O)CCC(=O)O, O=C(Cc1ccccn1)N1CC(=O)N2[C@@H](CO)[C@H](c3ccc(C#CC4CCCC4)cc3)[C@@H]2C1, CN1CCN(S(=O)(=O)c2cccc(C(=O)Nc3cc(Cl)ccc3N3CCOCC3)c2)CC1, CC(C)c1ccc(OC(=O)c2cccc(S(=O)(=O)N3CCN(C)CC3)c2)cc1, O=C(C[C@H]1CC[C@@H](NC(=O)Cc2ccccn2)[C@@H](CO)O1)NCCCN1CCOCC1, COCc1cn(CC[C@@H]2CC[C@H](NC(=O)CCN3CCCCC3)[C@H](CO)O2)nn1, CCOC(=O)c1[nH]c2ccc(Br)cc2c1NC(=O)CCN1CCOCC1, N=c1c(S(=O)(=O)c2ccccc2)cc2c(=O)n3ccccc3nc2n1CCCN1CCOCC1, C[C@@H]1CN([C@@H](C)CO)C(=O)c2cc(NS(=O)(=O)c3ccc(Cl)cc3)ccc2O[C@@H](C)CCCCO[C@@H]1CN(C)C
